High-throughput results: PubChem, several laboratories
Rows were chosen to be rich in hits. Some 1.8% of all compounds tested hit in one or more screens of this group.
Neddylation inh: blocks human cullin neddylation; 0.58% of 360,000 active; AID 651699; inhibition, % at 25 µM; TR-FRET cullin neddylation, biochemical; in the data active means inhibition above about 36%
H9c2 protect: modulators protecting cardiomyocytes from myocardial damage. protection from H2O2 cell death, % at 20 µM. 0.63% of 360,000 active. H9c2 cardiomyocytes, H2O2 injury protection, ATPLite, 2 h. AID 588492;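 active means compounds giving at least 50% protection of heart cells from peroxide-induced death in the single-dose screen, raw or plate-pattern-corrected value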;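 further: 0% = DMSO wells with peroxide and 100% = DMSO wells without peroxide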
GRK2 inh: human GRK2 inhibition via aptamer displacement; 0.59% of 330,000 active; bead flow cytometry, FAM-aptamer displacement from GRK2; P25098; AID 488847; inhibition of aptamer binding, % at 10 µM;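 active means inhibition of aptamer binding above 40%, roughly 3 SD of noise, on plates passing a quality check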;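 further: median bead fluorescence of bound FAM aptamer so fluorescent compounds give negative values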
HDAC3 inhib: human HDAC3 inhibition; inhibition, % at 8.3 µM; 0.15% of 320,000 active; O15379; recombinant HDAC3, fluorogenic peptide/trypsin coupled, fluorescence; AID 2718; in the data active means inhibition above about 26%, passing the limit was not always enough; inconclusive means no clear call, values can overlap the other calls
Target sequence (O15379 whole entry, looked up): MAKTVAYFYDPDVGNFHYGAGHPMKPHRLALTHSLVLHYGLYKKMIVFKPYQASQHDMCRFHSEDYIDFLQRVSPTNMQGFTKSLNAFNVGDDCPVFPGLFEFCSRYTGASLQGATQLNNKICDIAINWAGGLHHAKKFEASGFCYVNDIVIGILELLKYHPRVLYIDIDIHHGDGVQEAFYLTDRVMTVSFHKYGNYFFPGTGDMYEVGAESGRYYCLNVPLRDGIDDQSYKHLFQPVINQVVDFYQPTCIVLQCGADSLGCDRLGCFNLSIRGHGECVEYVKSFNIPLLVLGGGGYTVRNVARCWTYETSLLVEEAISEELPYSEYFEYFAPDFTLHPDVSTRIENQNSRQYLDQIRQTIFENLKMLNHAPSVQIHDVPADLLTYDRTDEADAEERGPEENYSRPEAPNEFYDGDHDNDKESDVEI
The depositor's hits bear a star; ? = inconclusive; nt = no result given; ! = not confirmed by another sample.

SMILES	Neddylation inh	H9c2 protect	GRK2 inh	HDAC3 inhib
O=C(CCn1c(=O)oc2ccccc21)N(Cc1ccccc1)c1ccccc1	2	73*	1	4
Cc1ccc(-c2nn(-c3ccccc3)cc2C2CC(c3cccs3)=NN2C(=O)CCCC(=O)O)cc1 (stereo not drawn)	nt	7	0	-12
Cc1ccc(Cn2c(/C=C/c3ccco3)nc3ccccc32)cc1	45*	-6	0	2
Cc1ncc(CO)c2c1Oc1nc(-c3ccccc3)nc(SCC(=O)N3CCCCC3)c1C2	-4	74*	0	6
CCOC(=O)C1=C(C)NC(C)=C(C(=O)OCC)C1C(=O)OCC(=O)NC(C)C	17	57*!	4	1
CC(C)Cc1nnc(NC(=O)C2CSC3(C)CCC(=O)N23)s1 (stereo not drawn)	8	-3	1	-2
Cc1ccc(S(=O)(=O)N2CCN(C(=O)CCc3nc4ccccc4c(=O)[nH]3)CC2)c(C)c1	4	72*	2	10
COC(=O)c1[nH]c2c(c1C)C(=O)CC(c1cc(OC)ccc1OC)C2 (stereo not drawn)	-19	57*	3	9
CNS(=O)(=O)c1ccc(NC(=O)c2ccccn2)cc1	0	2	0	-3
CCC(C(=O)c1ccc2ncccc2c1)c1ccccc1 (stereo not drawn)	-16	-13	4	-1
COc1ccc(-c2cc(=O)oc3cc(OC(=O)C4CCCCC4)ccc23)cc1	nt	52*	0	?
COc1ccc(/C=N/Nc2nc(C)cc(-c3ccccc3)n2)c(OC)c1	16	4	0	15
COc1ccc(S(=O)(=O)Nc2cccc3c2O[C@H](CN(C)CC2CCCCC2)[C@@H](C)CN([C@H](C)CO)C3=O)cc1	-3	7	2	1
O=C(COc1ccc(F)cc1)N/N=C/c1cccc2cccnc12	-4	54*	4	8
COc1ccc(OC)c(/C=N/NC(=O)c2cc3c(OC)c(OC)ccc3[nH]2)c1	27	90*	0	8
CCOC(=O)N1CCN(c2nc3ccc(C(=O)c4ccccc4)cc3n3cnnc23)CC1	-2	10	1	-3
O=C1c2ccccc2NC(c2ccc(Cl)cc2Cl)N1O (stereo not drawn)	7	61*	3	-2
Cc1cccc(C(=O)N/N=C2\CS(=O)(=O)N(C)c3ccsc32)c1	-15	64*	1	-4
O=C1Nc2cc(C(=O)NCC3CCCO3)ccc2S/C1=C/c1ccccc1F (stereo not drawn)	9	4	0	-11
COc1cc(C(Nc2ccccn2)c2ccc3ccc(C)nc3c2O)cc(OC)c1O (stereo not drawn)	20	-1	0	7
Cc1cc(C)n(CCC(=O)N/N=C/c2ccc(O)cc2O)n1	16	55*	3	nt
O=C(O)c1ccccc1Nc1ccc2nonc2c1[N+](=O)[O-]	-17	9	nt	nt
CC1(C)CC(NC(=O)COc2ccc3c4c(c(=O)oc3c2)CCCC4)CC(C)(C)N1	60*	14	0	-26
Cc1nnc(SCC(=O)c2ccc(Cl)cc2)s1	1	-5	0	7
C/C(=N\NC(=O)COc1ccccc1-c1ccccc1)c1ccccn1	11	39	2	3
SMILES	Neddylation inh	H9c2 protect	GRK2 inh	HDAC3 inhib
COc1ccc(N(CC(=O)Nc2ccc3c(c2)OCO3)S(=O)(=O)c2ccccc2)c(OC)c1	3	54*	1	3
CC(=O)c1ccc(-c2ccc(C(=O)Nc3nc(-c4ccccn4)cs3)o2)cc1	36*	99*	1	-1
Cc1ccc(NC(=O)CCc2ccccc2)cc1S(=O)(=O)N1CCOCC1	-10	6	2	-1
CC(C)n1c(SCC(=O)Nc2ccccc2N2CCOCC2)nc2c1c(=O)n(C)c(=O)n2C	-5	34	2	5
CCOc1ccccc1-c1c2cc(O)c(=O)cc-2oc2cc(O)c(O)cc12	-5	60*	nt	nt
CN(CCc1ccccn1)C(=O)CC1C(=O)NCCN1Cc1cccc(F)c1 (stereo not drawn)	14	0	0	-9
N#CCOc1ccc2oc(-c3ccco3)cc(=O)c2c1	nt	nt	6	-34
CCOCCN1CCN(c2c(CC)c(C)nc3cc(-c4cc(OC)cc(OC)c4)nn23)CC1	nt	73*	0	3
Cc1ccc(N=Nc2ccc(O)c(/C=N\NC(=O)c3ccc(N)cc3)c2)cc1C	0	56*	0	-4
C=CCn1c(SCC(=O)NC2CCCC2)nc2ccccc21	7	-4	nt	nt
COc1ccc(/C=N/n2c(C)nc3c([nH]c4ccccc43)c2=O)cc1CN1CCCC(C)(C)C1	3	-2	0	-6
Cc1ccc2ccc(C(Nc3ccccc3)c3ccc(C(C)C)cc3)c(O)c2n1 (stereo not drawn)	8	nt	nt	nt
Cc1cccn2c(=O)c(/C=C(\C#N)C(N)=O)c(N3CCN(c4cccc(Cl)c4)CC3)nc12	4	13	1	-1
CC(C)CCOCC(O)CCC(=O)NNC(=S)Nc1ccccc1 (stereo not drawn)	13	1	2	-1
CCOc1cccc(-c2nn3c(-c4ccco4)nnc3s2)c1	-15	64*	0	-2
O=C(COC(=O)c1ccccc1O)Nc1cc(S(=O)(=O)N2CCCCCC2)ccc1Cl	49*	-5	0	-3
CCN(CC)S(=O)(=O)c1ccc2c3c(cccc13)C(=O)N2	49*	-14	0	-6
CC1(C)CC(=O)C2=C(C1)NC(SCC(N)=O)=C(C#N)C21CCCCC1	12	15	2	1
Cc1ccc(C)c(NC(=O)CCC(=O)N/N=C/c2cc([N+](=O)[O-])ccc2O)c1	-40	64*	0	6
O=C1[C@H]2[C@@H](c3ccc(C(F)(F)F)cc3)N[C@]3(CCCN(Cc4ccc(F)cc4)C3=O)[C@H]2C(=O)N1Cc1ccccc1	-11	67*	nt	nt
Cc1ccc(C(C(=O)NCc2ccc(F)cc2)N(Cc2ccco2)C(=O)c2snc(C(N)=O)c2N)o1 (stereo not drawn)	18	40	0	10
CCOc1ccc(/C=N/Nc2cc(N3CCOCC3)nc(C)n2)c(O)c1	11	78*	0	0
COc1ccccc1CC(=O)Nc1ccc(O)cc1C(=O)O	40*	5	2	-14
COc1ccc(C2c3ccc4ccccc4c3Oc3ncn(CCCN(C)C)c(=N)c32)cc1 (stereo not drawn)	-14	-13	0	18
CN(Cc1ccccc1)C(=O)c1[nH]cnc1C(=O)N[C@@H](Cc1ccccc1)C(=O)OCc1ccccc1	4	-21	4	33*
Cc1ccc2cc3c(nc2c1)N(c1ccccc1)CC3	-211	-10	0	2
O=S1(=O)CCC(N=Cc2cc(Br)ccc2O)C1 (stereo not drawn)	1	70*	3	-1
